Screening results deposited in PubChem by ICCB-Longwood Screening Facility, Harvard Medical School.
This excerpt belongs to a sample that is enriched for hits.
Sa helicase inh: blocks Staphylococcus aureus DNA helicase | purified S. aureus helicase, fluorescence unwinding assay | inhibition, % (concentration not given with the values) | 120,000 compounds, 0.05% hits; in the data active = inhibition above about 25%, passing the limit was not always enough
Sa growth inh: S. aureus growth inhibition. S. aureus RN4220 growth, OD600, 20 h, 42 °C; stronger effect = lower value. relative growth, % (test concentration not listed). 170,000 compounds, 0.53% hits;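 active = relative growth at most 50% at the other temperature and 20+ points below 30 °C, or under 10% at both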
Each line names hits and unclear results; the compound was inactive in the other large screens.

CN(C)c1ccc2sc(=S)[nH]c2c1	none
CC(=O)/C=C(\O)c1ccc(Cl)cc1	none
O=C(Nc1ccc(Cl)cn1)C1(F)C(F)(F)C(F)(F)C(F)(F)C(F)(F)C1(F)F	none
O=C1C=C(Nc2ccccc2)C(=O)c2ccccc21	none
CCOC(=O)c1[nH]c2ccccc2c1NC(=O)COc1ccccc1	none (no result: Sa growth inh)
O=C(O)CC1(O)c2ccccc2C(=O)N1Cc1ccccc1 (centres undefined)	none
CCCCn1c(=NC(=O)C(C)(C)C)c(C(=O)OCC)cc2c(=O)n3ccccc3nc21	none
COc1cc2nc(Nc3ccc(C)c(C)c3)nc(N)c2cc1OC	none (no result: Sa helicase inh)
CCCCC/C=C/CCC(=O)N[C@H]1[C@H](Oc2c3cc4cc2Oc2ccc(cc2Cl)[C@@H](O[C@@H]2O[C@H](CO)[C@@H](O)[C@H](O)[C@H]2NC(C)=O)[C@@H]2NC(=O)[C@H](NC(=O)[C@@H]4NC(=O)[C@H]4NC(=O)C(Cc5ccc(c(Cl)c5)O3)NC(=O)[C@H](N)c3ccc(O)c(c3)Oc3cc(O)cc4c3)c3ccc(O)c(c3)-c3c(OC4O[C@H](CO)[C@@H](O)[C@H](O)[C@@H]4O)cc(O)cc3[C@@H](C(=O)O)NC2=O)O[C@H](CO)[C@@H](O)[C@@H]1O (some centres undefined)	Sa growth inh -0.1 (no result: Sa helicase inh)
COc1ccc(S(=O)(=O)N2CCN(C)CC2)c(C)c1C	none (no result: Sa growth inh)
CC1=Nc2cc(C(=O)N3CCCCCC3)ccc2Sc2ccccc21	none
O=C1CN(/N=C/c2ccc([N+](=O)[O-])o2)C(=O)N1	none (no result: Sa helicase inh)
CC[C@H]1OC(=O)[C@H](C)[C@@H](O[C@H]2C[C@@](C)(OC)[C@@H](O)[C@H](C)O2)[C@H](C)[C@@H](O[C@@H]2O[C@H](C)C[C@H](N(C)C)[C@H]2O)[C@](C)(O)C[C@@H](C)CN(C)[C@H](C)[C@@H](O)[C@]1(C)O	Sa growth inh -0.9 (no result: Sa helicase inh)
O=c1cc(C(F)(F)F)[nH]c2ccc(Br)cc12	none (no result: Sa helicase inh)
Cc1nnc(SC(C)C(=O)NCc2ccccc2)[nH]c1=O (centres undefined)	none
O=C(O)CNCC(O)Cn1c2ccccc2c2ccccc21 (centres undefined)	none
CC(C)(C)c1ccc(C(=O)OCCN2CCCC2=O)cc1	none
CC(=O)Nc1sc2c(c1C#N)CCC2	none
NC(=O)c1ccc(C(F)(F)F)cc1	none
O=C(Nc1c[nH]c2ccccc12)N1CCOCC1	Sa growth inh 3.5
CCOc1ccc2nc(SCC(=O)OC3CCCCC3)c(C)cc2c1	none
O=C1C=C(c2ccccc2)C(=O)c2ccccc21	Sa growth inh 3.8 (no result: Sa helicase inh)
NNC(=O)COc1ccccc1	none (no result: Sa helicase inh)
CN1CCC(N(C)Cc2csc(-c3ccc(Cl)cc3)n2)CC1	Sa growth inh -0.3
COc1cc(C(=O)Oc2cc(C)cc(C)c2)cc(OC)c1OC	none (no result: Sa helicase inh)
O=C(O)CNC(=O)c1ccc(-c2ccccc2)cc1	none
C=CCSc1nnc(-c2ccc(C(C)(C)C)cc2)n1Cc1ccco1	Sa growth inh 8.7
CCCc1cc(=O)n2[nH]cc(-c3ccc(Cl)cc3)c2n1	Sa growth inh -0.6
Oc1ccc(Cl)cc1-c1csnn1	none
OC(CNCc1ccccc1)Cn1c2ccc(Cl)cc2c2cc(Cl)ccc21 (centres undefined)	Sa growth inh -0.9
CC1COC2=C(N3CCN(C)CC3)C(F)=CC3C(=O)C(C(=O)O)=CN1C23 (centres undefined)	Sa growth inh -0.5
Cc1onc(-c2ccccc2)c1C(=O)N[C@@H]1C(=O)N2[C@@H]1SC(C)(C)[C@@H]2C(=O)O	Sa growth inh -1.3 (no result: Sa helicase inh)
CN(C)C(=O)c1cn(-c2ccccc2)nc1-c1cccs1	none
O=S(=O)(Nc1cc(Sc2ncn[nH]2)c(O)c2ccccc12)c1cccs1	none
FC(F)(F)c1cc(NC(=S)NC2CCCCC2)cc(C(F)(F)F)c1	Sa growth inh 7.4 (no result: Sa helicase inh)
Cc1oc2c(c1C(=O)O)C(=O)c1ccccc1C2=O	none
Cn1nc(-c2ccc(F)cc2)nc2c(=O)n(C)c(=O)nc1-2	Sa growth inh 0.2
COc1cc(C#N)ccc1OC(=O)CC1CC2CCC1C2 (centres undefined)	none
O=C1C2C=CC=CC2=NC(=S)[N+]1=Nc1c(O)[nH]c2ccccc12 (centres undefined)	Sa growth inh 1.4
CCC(=O)Nc1nc(NC(=O)CC)c2ncn(C(=O)CC)c2n1	none
COc1ccc(CNc2cc(C)nc3ccc(OC)cc23)cc1	none
COC(=O)c1cn(-c2ccccc2)nc1-c1cccs1	Sa growth inh 18.4
CCc1nnc(NC(=O)CSc2nc3c(c(=O)n2Cc2ccccc2)SC(C)C3)s1 (centres undefined)	none
C=CC[C@H]1CC(C)=C[C@H](CC=C)N1C(C)=O	none
Cc1nn(-c2ccccc2)c2sc(C(=O)N3CCN(C)CC3)cc12	none
Cc1ccc(/C(C#N)=C\c2cccs2)cc1	none
N#CCN(CC#N)C(=O)C(Sc1ccccc1)c1ccccc1 (centres undefined)	none
CC1=C(C(=O)OC2CCCC2C)C(c2ccc(Cl)cc2)NC(=O)N1 (centres undefined)	Sa growth inh 28
CCCCCc1ccc(C(=O)CCN(C)C)cc1	Sa growth inh -0.1
O=C1c2ccccc2C(=O)N1Cc1nc2ncccc2[nH]1	none
Cn1c2c(c(=O)n(C)c1=O)C(c1ccc(Cl)cc1Cl)C(C#N)=C(N)N2 (centres undefined)	none
OC(c1ccccc1)c1nnc(-c2ccccc2)o1 (centres undefined)	none
